An excerpt weighted towards active compounds, which were near 18% of everything screened.
IL1B secr inh: inflammasome signaling inhibition, IL-1 beta readout | THP-1 LPS/ATP IL-1B secretion, AlphaLISA, 16 h; hits give low values | activity change, % at 57.5 µM | 360,000 tested, 4.7% active; in the data active = activity change below about -50%; inconclusive = mostly about -30% to -49%
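Secreted IL-1B measured by AlphaLISA bead assay after 16 h compound exposure of THP-1 cells; compounds (final up to 57.5 uM) added 1 h before LPS (250 ng/mL) and ATP (1.25 mM) stimulation; lower signal means less secretion.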
TDP1 cell CPT: growth inhibition of DT40 Tdp1-/-;hTDP1 cells with camptothecin (screen for TDP1 inhibitors). chicken DT40 Tdp1-/-;hTDP1 cells + 20 nM CPT, ATP luminescence, 48 h. Potency, µM (top dose mostly 46.2 µM), without a hit: at the highest dose activity change, negative = growth inhibition, hits mostly inhibitors. 420,000 tested, 12% active; note: potency is the fitted concentration of half-maximal effect; nearly all actives have a fitted effect of over 55% in size
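Cell growth measured by CellTiter-Glo luminescence after a minimum 48 h, 37 C compound exposure with 20 nM CPT in Tdp1-knockout DT40 cells stably expressing hTDP1, seeded 400/well; qHTS titration format.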
TDP1 inh: blocks human tyrosyl-DNA phosphodiesterase 1 | 350,000 tested, 0.28% active | Potency, µM (series often up to 130 µM), for inactives: at the top dose activity change, negative = inhibition, hits mostly inhibitors | Q9NUW8 | recombinant TDP1, AlphaScreen DNA substrate cleavage; note: potency is the fitted concentration of half-maximal effect; nearly all actives have a fitted effect of over 40% in size
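E. coli-derived human Tdp1, 1 nM final. Cpd preinc 15 min RT; substrate 15 nM final, 5 min RT; AS bead mix 10 ug/ml final, 10 min RT. Signal loss = tyrosine-FITC cleavage. No-enzyme wells = max signal.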
CtBP-E1A inh: inhibitors of CtBP/E1A interaction. activity change, % (concentration not given with the values). 340,000 tested, 0.49% active. AlphaScreen GST-E1A/His-CtBP binding, 1536-well; hits give low values. AID 651724; in the data active = activity change below about -65%; inconclusive = mostly about -30% to -63%
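GST-E1A and His-tagged CtBP (125 nM each as 5X stock) were preincubated with pin-transferred compound for 2 h at 37 °C in the dark, then glutathione donor and nickel acceptor beads were added for 1 h before AlphaScreen reading.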
Six1-Eya2 inh: blocks human Six1 binding to Eya2 | AlphaScreen GST-Six1/His-Eya2 binding, biochemical; hits give low values | Q15475+O00167 | AID 651725 | activity change, % (concentration not given with the values) | 360,000 tested, 0.56% active; in the data active = activity change below about -65%; inconclusive = mostly about -30% to -63%
Target sequence (O00167 whole entry, looked up): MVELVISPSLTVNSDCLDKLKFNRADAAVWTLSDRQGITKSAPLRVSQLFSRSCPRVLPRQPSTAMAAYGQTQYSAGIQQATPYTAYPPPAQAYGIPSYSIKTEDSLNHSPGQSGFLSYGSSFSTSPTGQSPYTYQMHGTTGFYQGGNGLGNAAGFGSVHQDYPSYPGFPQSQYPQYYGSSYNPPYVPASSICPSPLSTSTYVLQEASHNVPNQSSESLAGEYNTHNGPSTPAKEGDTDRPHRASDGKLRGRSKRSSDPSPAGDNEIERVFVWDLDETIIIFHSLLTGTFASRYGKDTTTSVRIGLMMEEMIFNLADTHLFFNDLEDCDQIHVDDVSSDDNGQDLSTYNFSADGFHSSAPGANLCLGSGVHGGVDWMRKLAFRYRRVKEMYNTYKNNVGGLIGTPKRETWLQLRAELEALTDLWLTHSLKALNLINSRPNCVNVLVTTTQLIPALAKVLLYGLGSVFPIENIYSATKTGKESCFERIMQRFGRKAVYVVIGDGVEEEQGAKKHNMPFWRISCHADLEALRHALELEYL
Target sequence (Q15475 whole entry, looked up): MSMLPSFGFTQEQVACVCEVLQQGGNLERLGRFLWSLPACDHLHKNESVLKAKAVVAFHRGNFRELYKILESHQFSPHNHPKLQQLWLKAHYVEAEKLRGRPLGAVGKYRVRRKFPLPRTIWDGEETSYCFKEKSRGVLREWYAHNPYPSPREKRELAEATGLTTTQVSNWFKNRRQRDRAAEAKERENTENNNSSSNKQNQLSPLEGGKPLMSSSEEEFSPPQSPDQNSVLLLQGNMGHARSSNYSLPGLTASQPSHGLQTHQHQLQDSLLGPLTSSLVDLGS
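Homogeneous AlphaScreen proximity assay pairing GST-Six1 with His-tagged Eya2 (added as 5X mix: 250 nM and 500 nM) in 50 mM Tris pH 8.0, 300 mM NaCl, 1 mM TCEP. Glutathione donor and nickel acceptor beads; 1 h, 37 °C, dark.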
TDP1 cell noCPT: qHTS for Inhibitors of human tyrosyl-DNA phosphodiesterase 1 (TDP1): qHTS in cells in absence of CPT. Potency, µM (titrated, usually from 46.2 µM), without a hit: top-dose activity change, negative = growth inhibition, actives largely listed as inhibitors. 420,000 tested, 15% active. AID 686978, 2013. DT40 Tdp1-/- hTDP1 cells, no CPT, ATP luminescence, 48 h; note: potency is the fitted concentration of half-maximal effect; nearly all actives have a fitted effect of over 55% in size
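Readout: luminescence from CellTiter-Glo after 30 min in the dark at RT. Cells: DT40 Tdp1-/- with stable hTDP1, 400/well. Exposure: compounds alone, ≥48 hr, 37 °C.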
* marks the source's active call; other numbers are inactive results; ? = inconclusive; · = no result given. Unless noted, calls come from the whole dose curve; as a rule, active = well fitted curve in the direction sought with a large enough effect; inconclusive = small, poorly fitted or top-dose-only effect, or another doubt; inactive = no such curve, though single readings can be large; an effect the other way counts as inactive or inconclusive. % is set by controls: 0 for no effect and ±100 for the full control effect.

SMILES	IL1B secr inh	TDP1 cell CPT	TDP1 inh	CtBP-E1A inh	Six1-Eya2 inh	TDP1 cell noCPT
O=C(NCCC1CCCCN1S(=O)(=O)c1ccccc1)C(=O)NCc1ccccc1 (stereo not given)	0	?	0%	-2	6	?
COc1ccc(Nc2nc3c(C)cccn3c(=O)c2C=O)cc1	-7	-14%	·	-3	1	10%
Cc1cccc(NC(=O)CSCC(=O)Nc2ccccc2N2CCCCC2)c1	-13	-28%	·	4	-2	?
Cc1ccc(C)n1NC(=O)c1ccccc1	-16	-2%	2%	4	-1	-14%
Cc1ccc(NS(=O)(=O)c2cc(C(=O)O)ccc2Cl)cc1	0	1%	-2%	3	4	?
CC(=O)Nc1cccc(-c2ccnc3c2CC(C(=O)Nc2cccc(NS(C)(=O)=O)c2)O3)c1 (stereo not given)	-1	-18%	·	-15	-15	-28%
CCOC(=O)C1(CCOc2ccccc2)CCN(Cc2cccs2)CC1	-11	?	-3%	7	1	?
COc1ccc(S(=O)(=O)N2CCCC(C(=O)NCc3cccnc3)C2)cc1C (stereo not given)	-5	-24%	·	-4	-7	-29%
O=C1C2C3C=CC(C3)C2C(=O)N1c1n[nH]c(-c2ccccc2)n1 (stereo not given)	-1	3%	1%	9	4	0%
O=C(Cn1cc(SCc2ccc(C(F)(F)F)cc2)c2ccccc21)N1CCCCCC1	·	18µM*	-10%	·	·	?
Cc1ccccc1OCC(=O)Nc1nnc(S(=O)(=O)N2CCCCCC2)s1	·	-19%	3%	·	·	-18%
O=C(Nc1nnc(-c2cccs2)o1)C1CC1	4	0%	·	-11	-8	3%
Cc1nc(C(=O)NNC(=O)c2ccccc2)c(C(F)(F)F)o1	34	?	3%	6	0	?
c1ccc(-c2nn3c(-c4ccccc4)nnc3o2)cc1	-51*	?	·	-4	-2	?
COc1ccc2nc(C)cc(SCC(=O)Nc3c(C)cc(C)cc3C)c2c1	-12	?	2%	11	0	-6%
CC(C)C(C(=O)NC1CCCC1)N1CCC(O)(c2ccc(Cl)cc2)CC1 (stereo not given)	-3	?	·	-2	10	?
COc1ccc(-n2nc(C(=O)NCC(=O)NCCc3ccc(OC)c(OC)c3)c3ccccc3c2=O)cc1	0	?	2%	11	-3	?
CCCCCCN1C[C@@H](O)[C@H](n2cc(-c3ccc(F)cc3)nn2)C[C@@H]1c1ccc(C)cc1	3	?	·	-1	0	21µM*
Cc1ccc(-c2nc3ccccc3o2)cc1NC(=O)COc1ccccc1C	·	-8%	·	·	·	4%
O=C(CC(CC(=O)c1ccccc1)c1ccccn1)c1ccccc1	3	?	·	-5	-6	15µM*
CC(C)CNC(=S)N(CCCO)Cc1cc2cc3c(cc2[nH]c1=O)OCCO3	-16	?	·	·	8	?
CC(C)(C)c1ccc(S(=O)(=O)N2CCN(C3CCCC3)CC2)cc1	19	?	4%	4	6	?
CC(C)OC(=O)c1cc2c(ccn2C)n1CC(=O)N(Cc1ccccc1)c1ccccc1	-64*	?	8%	-16	-21	16µM*
Cc1ccc(S(=O)(=O)Nc2ccccc2-c2ccccc2)cc1	31	2.6µM*	-8%	6	9	2.6µM*
O=C(NC1CCCCC1)c1ccc(CSc2nc3cccnc3n2Cc2ccc(F)cc2)cc1	·	?	2%	·	·	13µM*
SMILES	IL1B secr inh	TDP1 cell CPT	TDP1 inh	CtBP-E1A inh	Six1-Eya2 inh	TDP1 cell noCPT
CCCN(CC(=O)Nc1ccccc1C)C(=O)C1CCN(c2ncnc3sc(C)c(C)c23)CC1	-14	21µM*	1%	-3	-14	10µM*
COCCNc1cc(C)nc2cc(-c3ccc(C)cc3)nn12	-7	2%	1%	0	8	-9%
CC(=O)Nc1ccc(CNc2nc(NC(C)C)nc3cc(-c4ccccc4)sc23)cc1	-114*	3.7µM*	·	-10	-13	4.1µM*
COc1cc(S(=O)(=O)N2CCOCC2)ccc1NC(=O)c1cc2c(s1)CCC2	?	16µM*	1%	-9	-13	26µM*
CCCCN(CC)C(=O)Cn1c(=O)n(-c2ccc(OCC)cc2)c(=O)c2c3c(sc21)CCC3	·	?	4%	·	·	?
CCn1c(N2CCN(C(=S)Nc3ccc(OC)cc3)CC2)nc2ccccc21	-20	15µM*	6%	·	-4	15µM*
Cc1ccc(NS(=O)(=O)c2ccccc2)c(NS(=O)(=O)c2ccccc2)c1	15	-27%	·	-9	9	-12%
O=C1C=C(O)CC2(CCCCC2)C1	23	-5%	·	5	2	-22%
CCOC(=O)C1=C[C@@H](C(C)(C)C)N(S(=O)(=O)c2ccc(C)cc2)[C@H]1c1ccc(C)cc1	51	13µM*	·	1	-1	12µM*
CC(=O)[C@H]1CC[C@@H](c2ccccc2)N(S(=O)(=O)c2ccc(C)cc2)C1	7	?	·	-1	4	?
CC(C)C[C@H](NC(=O)c1nc[nH]c1C(=O)N1CCN(C(=O)OC(C)(C)C)CC1)C(=O)OCc1ccccc1	-71*	18µM*	9%	-7	-11	16µM*
Cc1nc2ccccn2c1-c1ccnn1S(=O)(=O)c1ccc(F)cc1	20	21µM*	3%	·	-5	12µM*
COc1ccc(NC(=O)CN(C)C(=O)COc2ccccc2Cc2ccccc2)cc1	-3	26µM*	0%	-24	-16	18µM*
CCN(CC)CCn1c2ccccc2c2n[nH]c(=S)nc21	33	4%	6%	-18	-19	-11%
CC(C)(C)c1cccc(Cn2nnc3ccccc32)c1O	-1	29µM*	-11%	0	3	21µM*
CN(C)S(=O)(=O)c1cccc(C(=O)N2CCc3ccccc32)c1	0	?	9%	-1	8	?
Cc1ccc(C)c(OCC(=O)OCC(=O)Nc2c(C)nn(-c3ccccc3)c2C)c1	12	-9%	-10%	0	18	2%
O=C(Nc1ccccc1)Nc1cccc(Cl)c1	?	14µM*	-2%	7	5	11µM*

Assay outcomes: PubChem BioAssay, National Center for Advancing Translational Sciences (NCATS)
